Results published in PubChem BioAssay AID463173 (ICCB-Longwood Screening Facility, Harvard Medical School, 2010).
The campaign covered roughly 52,000 compounds. About 4,300 (8.3%) were called active. For the sample, actives were picked, then their nearest neighbours and some compounds at random. A number with no mark means an inactive call. No stated cut-off is given here; in the data, active means survival mostly below about 52% (no sharp cut-off); inactive means mostly above about 56%.

The compounds below were run on DeltatarO mutant (assay: S. aureus survival, RN4220 and DeltatarO strains – OD600, teichoic acid synthesis inhibitors, primary screen (AID 463173)). Conditions: S. aureus RN4220 wild type/DeltatarO growth, OD600, 18 h, hits give low values, screened at 18.75 µg/mL (by protocol).
Work on `CCc1ccc(NC(=O)c2cnn3c(C(F)F)cc(C)nc23)cc1` yielded a survival of 96%. With `COc1ccc(-c2nc3cc(C)ccn3c2NC(=O)c2ccc(C)c(C)c2)cc1` the survival was 68%. For `CCOc1ccc(C(=O)Nc2onc3c2CCCC3)cc1`, the survival was 72%. With `CCC1=NN(C(=O)c2ccccc2O)C(O)(c2ccccc2)C1` (stereo not given) the survival was 1% (active). `COc1ccc(CCNC(=O)C(=O)NCC(c2ccco2)S(=O)(=O)c2cccs2)cc1` (stereo not given) was tested, and the survival was 99%. In the case of `Cc1ccc(-n2c(=O)c3c(cnn3C)n(CC(=O)Nc3cccc(Cl)c3)c2=O)cc1`, the survival is reported as 55% (active). In the case of `O=C(NCCS(=O)(=O)N1CCN(c2cccc(Cl)c2)CC1)C(c1ccccc1)c1ccccc1`, the survival is reported as 72%. `CC(C)Sc1nc2sc3c(c2c(=O)n1-c1ccccc1)CCCC3` was tested, and the survival was -3% (active). Compound `CCCCN(C)CCNC(=O)c1ccc2c(c1)NC(=O)CN2` has a survival of 71%. Work on `O=C(CSc1nc(-c2ccc(F)cc2)[nH]c1-c1ccccc1)NCC1CCCO1` (stereo not given) yielded a survival of 82%. Compound `CC(=O)Nc1cccc(-c2nc3ccccc3o2)c1` has a survival of 107%. In the case of `CC1CCN(C(=O)C(C)Sc2nc(-c3ccccc3)cc(C(F)(F)F)n2)CC1` (stereo not given), the survival is reported as -1% (active). With `Cc1ccc(-n2c(SCC(=O)c3ccccc3)nc3c([nH]c4ccccc43)c2=O)cc1` the survival was -5% (active). In the case of `CC1=C(C(=O)Nc2ccccc2)C(c2ccc(C)o2)NC(=S)N1` (stereo not given), the survival is reported as 61% (active). `CN(C)c1ccc(CNc2nc(-c3ccco3)nn2C(=O)c2cccc([N+](=O)[O-])c2)cc1` showed a survival of 66%. Work on `COc1cc(Cl)c(NS(=O)(=O)c2ccc3[nH]c(=O)ccc3c2)c(OC)c1` yielded a survival of 102%. Compound `CCc1ccc(-n2c(=O)c3c4c(sc3n(CC(=O)N3CCC(C)CC3)c2=O)CCC4)cc1` has a survival of 83%. `O=S1(=O)N=C(SCCO)c2ccccc21` gave a survival of 85%. Compound `CN(c1ccccc1)S(=O)(=O)c1nnc(NC(=O)c2cccs2)s1` has a survival of 43%. For `COc1ccc(CNC(=O)CSc2ncc3c(n2)-c2ccc(Cl)cc2N(Cc2ccccc2)S3(=O)=O)cc1`, the survival was 49%. `CC(=O)c1ccc(NC(=O)COc2ccccc2-c2nc(-c3ccc(C)cc3)no2)cc1` gave a survival of 57%. With `c1ccc(CNc2nc3ccccc3c3nc(-c4ccccc4)nn23)cc1` the survival was 54%. Work on `Cc1ccccc1CCNC(=O)c1ccc2c(c1)nc1n2CCOC1` yielded a survival of 84%. `CCOc1ccccc1CNS(=O)(=O)c1ccc(-c2coc(C)n2)cc1` was tested, and the survival was 94%. For `CCOc1ccc(N(CC)C(=O)c2cc3c(=O)oc4ccccc4c3s2)cc1`, the survival was 38% (active). With `COc1ccccc1NC(=O)CSc1nc(-c2ccc(C)cc2)nc2c1Cc1c(CO)cnc(C)c1O2` the survival was 49% (active). In the case of `Cc1ccc(N2CCN(S(=O)(=O)c3nnc(NC(=O)c4cccc(F)c4)s3)CC2)cc1`, the survival is reported as 57%. For `CCCOC(=O)c1ccc(Nc2nc3ccccc3nc2-n2nc(C)cc2C)cc1`, the survival was 24% (active). `COc1ccc(Cl)cc1S(=O)(=O)N1CCN(C(=O)c2cc(-c3ccc(Br)cc3)n[nH]2)CC1` was tested, and the survival was 47% (active). With `Cc1cccc(N(C)c2nc3ccccc3c3nnc(C)n23)c1` the survival was 118%. For `O=C(COCc1cc(-c2ccc(F)cc2)on1)Nc1cc(Cl)ccc1O`, the survival was 74%. Work on `Cc1ccc(NC(=O)c2sc3ccccc3c2Cl)cc1` yielded a survival of 66%. `COc1ccc(NC(=O)CN2CCC(n3c(C)nc4cc(F)ccc43)CC2)c(OC)c1` was tested, and the survival was 104%. For `O=C(CSc1ncc(-c2ccccc2)[nH]1)Nc1ccc(Cl)cc1`, the survival was 36% (active). `COc1ccc(-c2nc3ccccc3n3c(-c4ccccc4)c4c(=O)n(C)c(=O)n(C)c4c23)cc1` gave a survival of 80%. Work on `Cc1ccccc1-c1nnc(C2CCN(S(=O)(=O)c3ccc(Cl)cc3)CC2)o1` yielded a survival of 89%. Compound `CCOc1ccc(-c2cccc(NS(=O)(=O)c3ccc(Cl)s3)c2)nn1` has a survival of 92%. In the case of `O=C(NCCn1cc(SCc2ccc(Br)cc2)c2ccccc21)c1cccs1`, the survival is reported as 110%. In the case of `CCOC(=O)c1cccc(NC(=O)N2CC(CC)Oc3ccccc32)c1` (stereo not given), the survival is reported as 54%. `CCc1ccc(S(=O)(=O)c2cn(C)c3cc(OC)c(OC)cc3c2=O)cc1` gave a survival of 121%. `Cc1cccn2c(=O)c(C(=O)NCCc3ccccc3)cnc12` was tested, and the survival was 58%. In the case of `N#Cc1ccc(S(=O)(=O)N2CCNCC2)cc1`, the survival is reported as 98%. `COc1ccc(CCNC(=O)c2cnn(-c3cccc(C)c3)c2C2CCN(C(=O)OC(C)(C)C)CC2)cc1OC` showed a survival of 67%. `CCOC(=O)COc1cc(C)c(Cl)cc1C(=O)c1ccn2nc(-c3ccc(OC)cc3)cc2n1` showed a survival of 92%. Compound `COc1ccc(N(C(=O)c2ccc(C)cc2)S(=O)(=O)c2ccc(Cl)cc2)cc1` has a survival of 76%. `Cc1ccc2nc(N(CCCN(C)C)C(=O)c3ccc(Br)s3)sc2c1` gave a survival of 77%. Compound `CCN(CC)S(=O)(=O)c1ccc(-n2cnnn2)c(C)c1` has a survival of 111%. `O=C(NC1CCCCC1)/C(=N\O)c1ccccn1` gave a survival of 97%. With `Cc1ccc(Cn2c(=O)n(-c3ccc(C)cc3)c(=O)c3c2c2cc(C)ccc2n3C)cc1` the survival was 52% (active). `COc1ccc(CNC(=O)c2nc(SCc3ccc(C)cc3)ncc2Cl)cc1` was tested, and the survival was 67%. Work on `CCOc1ccc(/C=C(\C#N)c2nc(-c3cc4ccccc4oc3=O)cs2)c(OCC)c1` yielded a survival of 81%. For `O=C(Nc1cccc(C(F)(F)F)c1)Nc1cccs1`, the survival was -3% (active). With `CCOc1ccc(CCNC(=O)CCn2c(=O)c3cccn3c3ccc(F)cc32)cc1OCC` the survival was 42% (active). Compound `O=S(=O)(c1ccccc1)c1nc(-c2ccc(F)cc2)oc1NCc1ccccc1` has a survival of 67%. `CCCCN1C(=O)C(O)(c2c(C)[nH]c3ccccc23)c2cc(Br)ccc21` (stereo not given) was tested, and the survival was 27% (active). `O=C(Nc1cccc(Cl)c1)c1cc(S(=O)(=O)N2CCCc3ccccc32)ccc1F` showed a survival of 108%. In the case of `COc1ccc2c(c1)CCc1c(C(=O)Nc3c(C)nn(Cc4ccc(Cl)c(Cl)c4)c3C)noc1-2`, the survival is reported as 153%. For `CC(=O)N1CCc2nc3sc(C(=O)Nc4ccc(Cl)cc4F)c(N)c3c(C(F)(F)F)c2C1`, the survival was 75%. For `CC(C(=O)Nc1ccccc1C(=O)N1CCCC1)n1nnc2ccccc21` (stereo not given), the survival was 77%. In the case of `COc1cccc(CC(=O)Nc2ccc3nc(N4CCC(C)CC4)cc(C)c3c2)c1`, the survival is reported as 49%. `Cc1ccc(-c2nn3c(-c4ccccc4C)nnc3c3ccccc23)cc1` gave a survival of 40%. `COc1ccc(OC)c(CCNc2nc3ccccc3c3nc(-c4cccnc4)nn23)c1` gave a survival of 112%. In the case of `COc1ccc(NC(=O)c2cc(S(=O)(=O)N3CCOCC3)ccc2OC)cc1`, the survival is reported as 89%. For `COc1ccc(-c2ccc(CCC(=O)O)n2-c2ccccc2C(F)(F)F)cc1`, the survival was 116%. With `Cc1ccc2c(CNCCc3ccc(Cl)cc3)c(C(=O)O)n(Cc3ccc(F)cc3)c2c1` the survival was 8% (active). In the case of `CCOc1ccccc1NC(=O)CSc1ncc(S(=O)(=O)c2ccc(C)c(C)c2)c(N)n1`, the survival is reported as 99%. In the case of `Cc1cc(N2CCN(c3cccc(C(F)(F)F)c3)CC2)n2nc(-c3ccccc3)nc2n1`, the survival is reported as 41% (active). In the case of `COc1ccc(-c2nn(-c3ccc(C)c(Cl)c3)c3c2cnc2cc(OC)c(OC)cc23)cc1`, the survival is reported as 94%. With `CCc1cccc(NC(=O)C(Cc2ccccc2)n2cccc2)c1` (stereo not given) the survival was 18% (active). Compound `Cc1ccccc1N(C)S(=O)(=O)c1nnc(NC(=O)C(C)C)s1` has a survival of 69%. `CC(=O)c1ccc(NC(=O)CSc2nnc3ccc(-c4ccc(Cl)cc4)nn23)cc1` gave a survival of 83%. `COc1ccccc1C(OC(=O)c1ccco1)C(=O)NCC1CCCO1` (stereo not given) was tested, and the survival was 85%. `Cc1cccc(OCc2ccc(-c3nc(C#N)c(NCc4cccnc4)o3)o2)c1` showed a survival of 79%. `CCOc1ccc(NC(=O)CC2C(=O)N(c3ccc(C)cc3)C(=O)N2C2CCCCC2)cc1` (stereo not given) was tested, and the survival was 64%. For `CC1CCN(S(=O)(=O)c2cc3c4c(c2)CC(=O)N4CCC3)CC1`, the survival was 102%. With `CCOc1ccc(C(=O)Nc2ccc3oc(-c4cccc5ccccc45)nc3c2)cc1` the survival was 60% (active). `O=C1c2ccccc2-c2onc3c(Br)cc(NC4CCCCC4)c1c23` gave a survival of 101%. With `O=C(NCC(c1ccco1)S(=O)(=O)c1cccs1)c1ccccc1` (stereo not given) the survival was 63%. Compound `COc1ccccc1Nc1ncnc2c1nc1n2CCCCC1` has a survival of 128%. `COc1cccc(Cn2nnc(C(=O)NCc3ccc(Cl)cc3Cl)c2N)c1` was tested, and the survival was 71%. For `Cc1cccc2c1-c1sc(C(=O)N(C)c3cccc(C(F)(F)F)c3)cc1CO2`, the survival was 52%. For `CC(=O)c1c(C)oc2c(Cl)cc(NS(=O)(=O)c3cc(C)c(C)cc3C)cc12`, the survival was 157%. For `N#CC1=C(N)c2ccccc2CC12CCCCC2`, the survival was 31% (active). `Cc1cc(C)cc(N2CCn3c2nc2c3c(=O)n(CCc3ccccc3)c(=O)n2C)c1` was tested, and the survival was 89%. `COCCNC(=O)c1cc2n(n1)CCCN(Cc1ccc(C)cc1)C2=O` showed a survival of 78%. Compound `Cc1c(Cl)ccc2sc(N3CCN(C(=O)c4ccco4)CC3)nc12` has a survival of 69%. In the case of `COc1ccccc1CC(=O)Nc1ccc2nc(N3CCC(C)CC3)cc(C)c2c1`, the survival is reported as 61%. `Cc1cccc(N(C)S(=O)(=O)c2cc(-c3cnc(C4CC4)o3)ccc2C)c1` gave a survival of 100%. Work on `COc1ccc(CNC(=O)COCc2cc(-c3cccs3)on2)cc1` yielded a survival of 107%. `O=C(NCc1cccc(F)c1)c1ccc(-n2cnc3cccnc32)cc1` showed a survival of 97%.
